Where a name gives a salt, the structure may show the parent alone.

The assay concerns MDA-MB-468. The experiment in a line: phospho-S6 immunofluorescence (DAPI-normalised), per-plate z-score; higher = higher phospho-S6 signal (less pathway suppression). As to conditions: 24 h. The protocol: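 GPCR-targeted compound library (MedChemExpress HY-L006) tested on MDA-MB-468 PTEN-null TNBC cells in 384-well plates at 0.1, 1 or 10 uM, combined with vehicle, GDC0941 450 nM or lapatinib 1 uM, for 24 h. Phospho-S6 (S240/244) immunofluorescence normalised to DAPI and expressed as a per-plate z-score; values are the mean of biological triplicates.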

For `CC(C)C[C@H](NC(=O)[C@H](Cc1ccccc1)NC(=O)CNC(=O)[C@@H](C)NC(=O)[C@@H](N)Cc1ccc(O)cc1)C(=O)O` [[D-Ala2]leucine-enkephalin] (compound 10 µM), the “phospho-S6 immunofluorescence (z-score)” value is, setting by setting: (co-treatment: GDC0941 450 nM) -0.29; (co-treatment: lapatinib 1 uM) 0.01; (co-treatment: vehicle) 1.34.
The corresponding values for `CNCC(=O)c1ccc(O)c(O)c1` [Adrenalone (hydrochloride)] (compound 10 µM) are 0.18, 1.2 and 0.39.
The corresponding values for `N[C@]1(C(=O)O)CC[C@H](C(=O)O)C1` [trans-ACPD] (compound 10 µM) are 0.3, 0.1 and -0.68.
The matching figures for `CCC(COC(=O)c1cc(OC)c(OC)c(OC)c1)(c1ccccc1)N(C)C` (centres undefined) [Trimebutine (maleate)] (compound 10 µM): 1.12, 1.5 and 0.51.
As for `CSCC[C@H](NC(=O)[C@H](Cc1ccccc1)NC(=O)CNC(=O)CNC(=O)[C@@H](N)Cc1ccc(O)cc1)C(=O)O` (compound 10 µM), the “phospho-S6 immunofluorescence (z-score)” value was -0.41 (co-treatment: GDC0941 450 nM), -0.12 (co-treatment: lapatinib 1 uM) and -0.05 (co-treatment: vehicle).
The corresponding values for `O=Cc1cn(Cc2ccc(Cl)cc2)c2ccccc12` [Oncrasin-1] (compound 10 µM) are -3.49, -7.38 and -9.12.
The matching figures for `CN(C)C(=O)Oc1cc(OC(=O)N(C)C)cc(C(O)CNC(C)(C)C)c1` (centres undefined) [Bambuterol (hydrochloride)] (compound 10 µM): -0.5, 0.49 and -0.4.
The corresponding values for `C[N+]1(C)CCCC(OC(=O)C(O)(c2ccccc2)c2ccccc2)C1` (centres undefined) [Mepenzolate (Bromide)] (compound 10 µM) are -0.25, -0.12 and -0.02.
Consider `CN1[C@@H]2CC[C@H]1C[C@@H](OC(=O)C(CO)c1ccccc1)C2` (some centres undefined) [Atropine (sulfate monohydrate)] (compound 10 µM), for which the “phospho-S6 immunofluorescence (z-score)” value reads like this: (co-treatment: GDC0941 450 nM) -1.09; (co-treatment: lapatinib 1 uM) -0.18; (co-treatment: vehicle) -0.82.
The corresponding values for `O=C(C[S+]([O-])C(c1ccccc1)c1ccccc1)NO` (centres undefined) [Adrafinil] (compound 10 µM) are -0.02, 0.28 and -0.05.
The matching figures for `COc1ccc2[nH]cc(C3=CCNCC3)c2c1` (compound 10 µM): -0.19, -2.58 and -0.11.
The corresponding values for `CN1CCC2=C(C1)c1ccccc1Cc1ccccc12` [Setiptiline (maleate)] (compound 10 µM) are -0.68, -1.28 and -1.11.
Regarding `COc1ccc2c(c1OC)CN1CCc3cc4c(cc3C1C2)OCO4` (centres undefined) [Tetrahydroberberine] (compound 10 µM), the “phospho-S6 immunofluorescence (z-score)” value by setting is: (co-treatment: GDC0941 450 nM) -0.04; (co-treatment: lapatinib 1 uM) -1.09; (co-treatment: vehicle) -0.52.
